# Data published in PubChem BioAssay (NCATS).
# A number with no mark means an inactive call. Inconclusive results are not listed. Entries that show only a call come without a potency. Calls of active or inactive are those of the source. The call rests on the fitted dose curve; in most records, active means well fitted curve in the direction sought with a large enough effect; inconclusive means small, poorly fitted or top-dose-only effect, or another doubt; inactive means no such curve, though single readings can be large; an effect the other way counts as inactive or inconclusive.
# Columns and labels:
# [1] = biological target: Phospholipid hydroperoxide glutathione peroxidase GPX4 (Homo sapiens) (UniProt P36969); assay: Primary qHTS Assay for Inhibitors of Recombinant Selenoprotein Glutathione Peroxidase 4 (GPX4) (AID 1845192); further: nearly all actives have a fitted effect of over 65% in size; further: potency means the concentration at half of the fitted maximal effect; on activity change, negative = inhibition: series mostly up to about 50 µM
# How it was run: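 GR-coupled readout: 100 nM GR, 1 mM GSH, 0.5 mM NADPH; NADPH fluorescence (ex 340/em 450 nm) read at t=0 and after 15 min RT. GPX4 200 nM, preincubated 30 min with compound; substrate 0.5 mM CHP.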
# [2] = biological target: Luciferin 4-monooxygenase (Photinus pyralis) (UniProt P08659); assay: Primary firefly luciferase (FLuc) qHTS assay for identification of artifact compounds. (AID 1845220); further: nearly all actives have a fitted effect of over 60% in size; further: potency means the concentration at half of the fitted maximal effect; on activity change, negative = inhibition: series mostly up to about 54 µM
# How it was run: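 In this counter-screen for luciferase artifacts, test compounds met substrate (10 uM each luciferin and ATP) before 10 nM enzyme started the reaction. Light output was measured 5 min later.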
# [3] = Primary fluorescence-based thiol-reactive (MSTI) qHTS assay for identification of artifact compounds. (AID 1845221); further: nearly all actives have a fitted effect of over 65% in size; further: potency means the concentration at half of the fitted maximal effect;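 on activity change, negative = thiol reactive: series mostly up to about 54 µM; thiol-reactive compounds lower the probe fluorescence signal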
# How it was run: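 qHTS titration of compound; 4 uM MSTI, PBS pH 7.4, 2% DMSO; 1 h RT, dark; fluorescence 525/598 nm; normalized to Acetyl-MSTI and MSTI; 4-parameter Hill fit.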
# [4] = Primary redox qHTS assay for identification of artifact compounds. (AID 1845223)
# How it was run: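 Amplex Red (25 uM) and HRP (250 mU/mL) in HBSS, with compounds for 15 min, then 250 uM DTT for 30 min, room temperature, dark. Fluorescence 525/598 nm read; normalized to DMSO and 10 uM DA3003; Hill fit.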
# [5] = system: Nanoluciferase (engineered Oplophorus gracilirostris luciferase); assay: Primary Nanoluciferase (NLuc) qHTS assay for identification of artifact compounds. (AID 1845222);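 further: NLuc secreted into diluted conditioned medium of S16 cells; series mostly up to about 54 µM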
# How it was run: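 Using secreted nanoluciferase in S16 culture medium (0.22 um filtered, 1:55 dilution), compounds were preincubated 15 min at RT. Signal was generated with Nano-Glo reagent (1:100) over 5 min.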
# Sequence of Phospholipid hydroperoxide glutathione peroxidase GPX4 (Homo sapiens) (P36969 whole entry, looked up): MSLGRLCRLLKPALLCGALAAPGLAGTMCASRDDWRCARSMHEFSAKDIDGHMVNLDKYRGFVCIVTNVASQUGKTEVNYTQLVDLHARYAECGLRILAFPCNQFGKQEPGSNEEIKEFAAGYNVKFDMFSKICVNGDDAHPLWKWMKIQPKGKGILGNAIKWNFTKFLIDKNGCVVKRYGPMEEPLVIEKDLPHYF
structure (smiles),measurement,setting,value
CC1(C)CC[C@]2(C(=O)O)[C@H](O)C[C@]3(C)C(=CCC4[C@@]5(C)CC[C@H](O[C@@H]6O[C@H](CO[C@@H]7OC[C@H](O)[C@H](O)[C@H]7O[C@@H]7OC[C@H](O)[C@H](O)[C@H]7O)[C@@H](O)[C@H](O)[C@H]6O)C(C)(C)C5CC[C@]43C)[C@@H]2C1 (some centres not stated),Potency,[1],inactive
same,outcome,[2],inactive [at 11.6 µM]
same,"activity change, negative = thiol reactive",[3],133% [at 11.5 µM]
same,redox activity (% of DA3003),[4],16.3% [at 11.5 µM]
CC[C@H]1OC(=O)[C@H](C)[C@@H](O[C@H]2C[C@@](C)(OC)[C@@H](O)[C@H](C)O2)[C@H](C)[C@@H](O[C@H]2O[C@H](C)C[C@H](N(C)C)[C@H]2O)[C@](C)(O)C[C@@H](C)C(=O)[C@H](C)[C@@H](O)[C@]1(C)O,Potency,[1],inactive
same,Potency,[2],inactive
same,Potency,[3],inactive
same,Potency,[5],inactive
same,Potency,[4],inactive
O=C(c1ccc(F)cc1)N1CCCC(c2nc(-c3ccc(F)cc3)no2)C1 (configuration not stated),Potency,[1],inactive
same,Potency,[2],inactive
same,Potency,[3],inactive
same,Potency,[4],inactive
COc1cc(CCc2cc(NC(=O)c3ccc(N4CC(C)NC(C)C4)cc3)n[nH]2)cc(OC)c1 (configuration not stated),Potency,[1],inactive
same,Potency,[2],inactive
same,Potency,[3],inactive
same,Potency,[4],inactive
Cc1c(NC(=O)OCC2COCCN2)cn2ncnc(Nc3ccc4c(cnn4Cc4cccc(F)c4)c3)c12 (configuration not stated),Potency,[1],inactive
same,Potency,[2],inactive
same,Potency,[3],inactive
same,Potency,[5],inactive
same,Potency,[4],inactive
CC1(NC(=O)c2ccc(C#Cc3cccc(F)c3)cn2)COC1,Potency,[1],inactive
same,Potency,[2],inactive
same,Potency,[3],inactive
same,Potency,[5],inactive
same,Potency,[4],inactive
CC(C)(F)CC(NC(c1ccc(-c2ccc(S(C)(=O)=O)cc2)cc1)C(F)(F)F)C(=O)NC1(C#N)CC1 (configuration not stated),Potency,[1],inactive
same,Potency,[2],inactive
same,Potency,[3],inactive
same,Potency,[5],inactive
same,Potency,[4],inactive
COc1ccc(C(=O)O[C@H]2C=COC=C3C=C4C(=O)N(C)C(=S)C(=O)N4[C@@H]32)cc1Oc1cc(C=O)ccc1O,Potency,[1],3.13 µM (active)
same,Potency,[2],inactive
same,Potency,[3],inactive
same,Potency,[5],inactive
same,Potency,[4],inactive
COc1ccc(OC)c(-c2ccc(NC(=O)c3ccncc3F)cc2)c1,Potency,[1],inactive
same,Potency,[2],inactive
same,Potency,[3],inactive
same,Potency,[5],inactive
same,Potency,[4],inactive
CN1CCC(NC(=O)c2cc(-c3c(O)cc(O)cc3Oc3ccc([N+](=O)[O-])cc3)on2)CC1,Potency,[1],inactive
same,Potency,[2],inactive
same,Potency,[5],inactive
CC(C)C[C@@H]1NC(=O)[C@@H]2C[C@@]34C[C@@H]5[C@@]6(C)CCCC(C)(C)C6CC[C@@]5(C)N(c5ccccc53)[C@H]4N2C1=O (some centres not stated),Potency,[1],inactive
same,Potency,[2],inactive
same,Potency,[3],inactive
same,Potency,[5],inactive
same,Potency,[4],inactive
COc1cc2nc(N3CCN(C(=O)COc4c(OC)cccc4C(C)C)CC3)nc(N)c2cc1OC,Potency,[2],inactive
same,Potency,[5],inactive
same,Potency,[4],inactive
O=C(Nc1ccccc1C(=O)NC1CCCCNC1=O)c1cc2ccccc2s1 (configuration not stated),Potency,[3],inactive
same,Potency,[5],inactive
same,Potency,[4],inactive
COC(=O)c1ccc2c(c1)[nH]c1ncnc(NCCCN3CCCCC3)c12,Potency,[2],inactive
same,Potency,[3],inactive
same,Potency,[5],inactive
same,Potency,[4],inactive
O=C(NNc1nc2cc(F)ccc2n2cccc12)c1cnccn1,Potency,[1],inactive
same,Potency,[2],inactive
same,Potency,[5],inactive
same,Potency,[4],inactive
C[C@@H](c1ccc2nccn2c1)n1nnc2ncc(-c3cnn(C)c3)nc21,Potency,[2],inactive
same,Potency,[3],inactive
same,Potency,[5],inactive
same,Potency,[4],inactive
CC(=O)Nc1nc(C)c(-c2nc(N3CCCC(O)C3)no2)s1 (configuration not stated),Potency,[2],inactive
same,Potency,[3],inactive
same,Potency,[5],inactive
same,Potency,[4],inactive
O=C1C[C@]23C=CCN4CCC5c6cc7c(cc6N1[C@@]5(CC2)C43)OCO7 (some centres not stated),Potency,[1],inactive
same,Potency,[2],inactive
same,Potency,[5],inactive
same,Potency,[4],inactive
CCNC1(C(N)=O)CCN(c2ncnc3c2nc(-c2ccccc2Cl)n3-c2ccc(Cl)cc2)CC1,Potency,[1],inactive
same,Potency,[3],inactive
same,Potency,[5],inactive
same,Potency,[4],inactive
O=C(Nc1ccc(-c2ccnc(Nc3ccc(N4CCOCC4)cc3)n2)cc1)C1CCCN1 (configuration not stated),Potency,[1],inactive
same,Potency,[3],11.9 µM (active)
same,Potency,[5],inactive
same,Potency,[4],inactive
CC(=O)OC1CCC2(C)C(CCC3(C)C2CC=C2C4C(C)C(C)CCC4(C)CCC23C)C1(C)C(=O)O (configuration not stated),Potency,[1],inactive
same,Potency,[3],inactive
same,Potency,[5],inactive
same,Potency,[4],inactive
Cc1c(Cl)cccc1S(=O)(=O)Nc1nc(NCCc2ccccc2)nc2c1CN(Cc1ccccc1)CC2,Potency,[2],inactive
same,Potency,[3],inactive
same,Potency,[5],inactive
Nc1nc2c(s1)CCN(Cc1ccc(Cl)cc1)CC2,Potency,[1],inactive
same,Potency,[2],inactive
same,Potency,[5],inactive
same,Potency,[4],inactive
O=C(Nc1ccc(C(O)(C(F)(F)F)C(F)(F)F)cc1)c1ccc(C(F)(F)F)cc1,Potency,[2],inactive
same,Potency,[3],inactive
same,Potency,[5],inactive
same,Potency,[4],inactive
Cc1[nH]c(/C=C2\C(=O)Nc3cc(-c4ccccc4)ccc32)c(C)c1CCC(=O)O,Potency,[2],6.01 µM (active)
same,Potency,[3],0.67 µM (active)
same,Potency,[4],inactive
C=CC(C)(O)CC[C@@H]1[C@@]2(C)CCCC(C)(C)C2CC[C@@]1(C)O (some centres not stated),Potency,[1],inactive
same,Potency,[3],inactive
same,Potency,[5],inactive
Cn1ncc(Cl)c1-c1cc(C(=O)N[C@H](CN)Cc2ccc(F)c(F)c2)oc1Cl,Potency,[2],inactive
same,Potency,[3],inactive
same,Potency,[5],inactive
same,Potency,[4],inactive
C=C(NC(=O)C(=C)NC(=O)c1csc(C2=NC3c4csc(n4)C4NC(=O)c5csc(n5)C(C(C)(O)C(C)O)NC(=O)C5CSC(=N5)/C(=C/C)NC(=O)C(C(C)O)NC(=O)c5csc(n5)C3(CC2)NC(=O)C(C)NC(=O)C(=C)NC(=O)C(C)NC(=O)C(C(C)CC)NC2C=Cc3c(C(C)O)cc(nc3C2O)C(=O)OC4C)n1)C(N)=O (configuration not stated),Potency,[2],inactive
same,Potency,[3],inactive
same,Potency,[5],inactive
COCC(c1ccc(C(F)(F)F)cc1)N1CCN(C2(C)CCN(C(=O)c3c(C)ncnc3C)CC2)CC1C (configuration not stated),Potency,[2],inactive
same,Potency,[3],inactive
same,Potency,[5],inactive
CC[C@H](C)/C=C(C)/C=C/C1=CC2=C(Cl)C(=O)[C@](C)(O)[C@H](OC(C)=O)[C@H]2CO1,Potency,[1],inactive
same,Potency,[2],inactive
same,Potency,[5],inactive
same,Potency,[4],inactive
CN(C)S(=O)(=O)c1ccc(NC(=S)N2CCC(C(O)(c3ccccc3)c3ccccc3)CC2)cc1,Potency,[2],inactive
same,Potency,[3],inactive
same,Potency,[5],inactive
same,Potency,[4],inactive
CN(C)CCC(CSc1ccccc1)Nc1ccc(S(=O)(=O)NC(=O)c2ccc(N3CCN(Cc4ccccc4-c4ccc(Cl)cc4)CC3)cc2)cc1[N+](=O)[O-] (configuration not stated),Potency,[2],inactive
same,Potency,[3],2.12 µM (active)
same,Potency,[5],inactive
same,Potency,[4],inactive
NC(=O)c1cccc2[nH]c(-c3ccc(C4CCCN4)cc3F)nc12 (configuration not stated),Potency,[3],inactive
same,Potency,[5],inactive
same,Potency,[4],inactive
COc1cc2ncc(-c3ccccc3)nc2cc1OC,Potency,[1],20.2 µM (active)
same,Potency,[3],inactive
same,Potency,[5],inactive
same,Potency,[4],inactive
O=C(NCc1cccs1)c1cc2nc(-c3ccco3)cc(C(F)(F)Cl)n2n1,Potency,[1],inactive
same,Potency,[2],inactive
same,Potency,[5],inactive
same,Potency,[4],inactive
Cc1cc(-c2nc3cc(F)ccc3s2)ccc1NC(=O)[C@@H](N)CCCCN,Potency,[2],1.9 µM (active)
same,Potency,[3],inactive
same,Potency,[5],inactive
COc1ccnc(CS(=O)c2nc3cc(OC(F)F)ccc3[nH]2)c1OC (configuration not stated),Potency,[2],inactive
same,Potency,[3],21.2 µM (active)
same,Potency,[5],inactive
COc1cc(C(=O)O)ccc1NC(=O)C1NC(CC(C)(C)C)C(C#N)(c2ccc(Cl)cc2F)C1c1cccc(Cl)c1F (configuration not stated),Potency,[1],inactive
same,Potency,[3],inactive
same,Potency,[5],inactive
same,Potency,[4],inactive
NS(=O)(=O)c1ccc(N2N=C(c3ccccc3)CC2c2ccccc2)cc1 (configuration not stated),Potency,[1],16.1 µM (active)
same,Potency,[3],inactive
same,Potency,[5],inactive
same,Potency,[4],inactive
C=C1C(=O)O[C@@H]2C[C@]3(C)[C@@H](CCC(C)O)[C@@H]3C[C@H]12 (some centres not stated),Potency,[1],inactive
same,Potency,[2],inactive
same,Potency,[5],inactive
same,Potency,[4],inactive
CNC1CN(c2ccc3c(=O)c(C(=O)O)cn(-c4nccs4)c3n2)CC1OC (configuration not stated),"activity change, negative = inhibition",[2],-6.28% [at 11.6 µM]
same,"activity change, negative = thiol reactive",[3],-3.65% [at 11.5 µM]
same,"activity, negative = inhibition",[5],-7.32% [at 11.6 µM]
same,redox activity (% of DA3003),[4],-6.95% [at 11.5 µM]
CC(NCCCc1cccc(C(F)(F)F)c1)c1cccc2ccccc12 (configuration not stated),Potency,[1],inactive
same,Potency,[3],inactive
same,Potency,[5],inactive
same,Potency,[4],inactive
C=CC(C)(C)C12CC3C(=O)N4C(CC5(C(C)(C)C=C)c6ccccc6NC45)C(=O)N3C1Nc1ccccc12 (configuration not stated),Potency,[1],inactive
same,Potency,[2],inactive
same,Potency,[4],inactive
Nc1nc(Nc2ccc3c(c2)CCC(N2CCCC2)CC3)nn1-c1cc2c(nn1)-c1ccccc1CCC2 (configuration not stated),Potency,[1],inactive
same,Potency,[2],inactive
same,Potency,[5],inactive
same,Potency,[4],inactive
COc1cc2c(cc1OC(C)C)[C@H](c1ccc(Cl)cc1)N(c1ccc(N(C)CC3CCC(N4CCN(C)C(=O)C4)CC3)cc1)C(=O)C2 (some centres not stated),Potency,[1],inactive
same,Potency,[2],inactive
same,Potency,[5],inactive
same,Potency,[4],inactive
CC(=O)Nc1cccc(-c2csc(Nc3cc(C)ccn3)n2)c1,Potency,[1],inactive
same,Potency,[2],3.01 µM (active)
same,Potency,[4],inactive
COc1cc(C2OC(c3ccc(OC)c(OC)c3)C(C)C2C)ccc1O (configuration not stated),Potency,[5],inactive
same,Potency,[4],inactive
CC(OC1OCCN(Cc2n[nH]c(=O)[nH]2)C1c1ccc(F)cc1)c1cc(C(F)(F)F)cc(C(F)(F)F)c1 (configuration not stated),Potency,[1],inactive
same,Potency,[3],inactive
same,Potency,[5],inactive
same,Potency,[4],inactive
COc1cc(N(C)CCN(C)C)c(N)cc1Nc1nccc(-c2cn(C)c3ccccc23)n1,Potency,[1],inactive
same,Potency,[2],inactive
same,Potency,[5],inactive
same,Potency,[4],inactive
Cc1nc2cc(C(=O)NCc3ccccn3)nn2c(C)c1Cc1cccc(Cl)c1,Potency,[2],inactive
same,Potency,[3],inactive
same,Potency,[5],inactive
same,Potency,[4],inactive
